Source: PubChem BioAssay (National Center for Advancing Translational Sciences (NCATS))
This is a sample that favours compounds with a hit; in the whole collection about 7.4% have one here.
Luc counter: counter-screen: inhibitors of Kinase-Glo firefly luciferase | Potency, µM (series often up to 38.3 µM), without a hit: top-dose activity change, negative = inhibition, most hits filed as inhibitors | Q27757 | 200,000 compounds, 0.28% hits | Kinase-Glo luciferase, ATP luminescence, 8 min | AID 1379; further: on the % scale 0 is the no-effect control and ±100 the full control effect; nearly all actives have a fitted effect of over 60% in size
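Substrate mix (final 50 mM imidazole pH 7.2, 50 mM KCl, 7 mM MgCl2, 10 uM ATP, 0.01% Tween 20, 0.05% BSA) plus pin-tool compound, then Kinase-Glo detection mix; 8 min ambient, luminescence read.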
SMN2 splice enh: SMN2 splice variant enhancement | 210,000 compounds, 2.8% hits | AID 1458 | Potency, µM (highest dose often 46.1 µM), inactives show at the highest dose activity change, positive = activation, hits mostly activators | HEK293 SMN2-luciferase splicing reporter, luminescence, 30-36 h; further: % of control where 0% means no effect; nearly all actives have a fitted effect of over 55% in size
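HEK293 cells carry an SMN2 minigene-luciferase reporter in which exon 7 inclusion puts luciferase in frame. Cells were seeded at 2000 cells/well, attached for 10-12 hours, then exposed to compounds for 30-36 hours at 37C before ONE-Glo luminescence.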
NPC1 prom act: NPC1 promoter activation; Huh7 NPC1 promoter luciferase reporter, 24 h; Potency, µM (series often up to 9.22 µM), without a hit: at the top dose activation, hits mostly activators; 320,000 compounds, 2.4% hits; AID 485313; further: % of control where 0% means no effect; nearly all actives have a fitted effect of over 60% in size
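In 1536-well qHTS, Huh7 cells harboring an NPC1 promoter–luciferase construct received compound for 24 h; activation was quantified by luminescence following luciferase reagent addition.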
ELG1 genotoxic: inducers of genotoxicity in HEK293T ELG1-luciferase cells; HEK293T ELG1-luciferase reporter, luminescence, 16 h; Potency, µM (top dose mostly 46 µM), without a hit: at the top dose activity change, positive = activation, usual class: activators; 330,000 compounds, 1.3% hits; further: % of control where 0% means no effect; nearly all actives have a fitted effect of over 60% in size
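Genotoxic stress is detected as increased luminescence from luciferase-tagged ELG1 in HEK293T cells, measured with ONE-Glo after a 16 hr treatment at 37 °C.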
Rab9 prom act: activators of Rab9 promoter | Huh7 Rab9 promoter-luciferase reporter, luminescence, 24 h | Potency, µM (highest dose often 9.22 µM), for the others: at the highest dose activation, negative = inhibition, usual class: activators | 320,000 compounds, 2.8% hits | AID 485297; further: % of control where 0% means no effect; nearly all actives have a fitted effect of over 60% in size
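Luminescence from Amplite-detected luciferase (10 minutes, ambient) reports Rab9 promoter activation. Before that, stable Rab9-luciferase Huh7 cells (1500/well, reduced-serum OP-MEM I plus 10% FBS) were exposed to compound for 24 hours at 37C.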
FLuc counter: firefly luciferase modulation, counter-screen for miR-21 project | P08659 | purified FLuc, Km substrates, luminescence inhibition | Potency, µM (highest dose often 57.5 µM), for the others: at the highest dose activity change, negative = inhibition, actives largely listed as inhibitors | 360,000 compounds, 6.9% hits | AID 588342;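 further: plate controls were vehicle for no effect and reference inhibitor for full effect; nearly all actives have a fitted effect of over 55% in size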
Target sequence (P08659 whole entry, looked up): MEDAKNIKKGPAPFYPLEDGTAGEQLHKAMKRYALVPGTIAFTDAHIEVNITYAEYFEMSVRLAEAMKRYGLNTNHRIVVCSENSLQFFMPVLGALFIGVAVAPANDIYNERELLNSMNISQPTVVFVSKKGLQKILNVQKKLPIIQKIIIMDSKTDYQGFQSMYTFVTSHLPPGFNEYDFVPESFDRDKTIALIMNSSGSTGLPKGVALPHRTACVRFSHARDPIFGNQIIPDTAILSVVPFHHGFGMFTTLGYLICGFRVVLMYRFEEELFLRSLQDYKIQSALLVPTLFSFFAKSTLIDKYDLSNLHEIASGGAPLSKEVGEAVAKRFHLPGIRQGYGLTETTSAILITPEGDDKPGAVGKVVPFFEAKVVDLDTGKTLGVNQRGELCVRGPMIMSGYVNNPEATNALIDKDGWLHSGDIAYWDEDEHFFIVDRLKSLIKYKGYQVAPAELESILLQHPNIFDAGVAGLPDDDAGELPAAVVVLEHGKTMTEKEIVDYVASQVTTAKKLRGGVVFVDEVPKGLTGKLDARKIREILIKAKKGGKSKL
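Biochemical qHTS of compounds, final roughly 60 µM downward over six points, against 10 nM purified firefly luciferase using Km concentrations of substrates (10 uM D-luciferin, 10 uM ATP) in Tris acetate pH 7.5 buffer; luminescence output.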
Starred values were filed as active, the others as inactive; ? = inconclusive; . = no result given; [ ] = another dose, or the depositor's remark. The call rests on the fitted dose curve; in most records, active means well fitted curve in the direction sought with a large enough effect; inconclusive means small, poorly fitted or top-dose-only effect, or another doubt; inactive means no such curve, though single readings can be large; an effect the other way counts as inactive or inconclusive. Potency means the concentration at half of the fitted maximal effect.

SMILES | Luc counter | SMN2 splice enh | NPC1 prom act | ELG1 genotoxic | Rab9 prom act | FLuc counter
COc1ccc(Cc2nn3c(Cn4nnc5ccccc54)nnc3s2)cc1 | 1% | -59% | 3% | -5% | -2% | 11µM*
c1ccc(CCNc2ncnc3ccccc23)cc1 | -5% | . | -19% | 2% | -23% | 12µM*
CCCCN1CCc2nc(N3CCN(c4ncccn4)CC3)ncc2C1 | . | . | . | . | . | -4%
CSc1nn(Cc2ccc(F)cc2)c(N(C(C)=O)C(C)=O)c1S(=O)(=O)c1ccccc1 | . | -6% | . | . | . | -7%
O=C(COc1ccc(Br)cc1Br)NC(=O)NC1CCCC1 | -4% | 14µM* | 3.5µM* | ? | 3.5µM* | 9.5µM*
Cc1ccc(C(=O)OCC(=O)N2CCCc3ccccc32)cc1C | . | . | 1% | 1% | 0% | -11%
O=C(COc1ccccc1)N1CCN(c2ccccc2)CC1 | 1% | -27% | -1% | 1% | 0% | 4%
Cc1ccc(NC(=O)CN2C(=O)CC(c3ccco3)Sc3ccccc32)cc1Cl (configuration not stated) | . | -5% | . | . | . | -14%
N#C/C(=C\c1ccc(Cl)cc1)C(=O)NCC1CCCO1 (configuration not stated) | . | 1% | . | . | . | ?
Cc1ccccc1CN1C2=NCCN2C(=O)C2=C1CCN(Cc1ccccc1)C2 | -2%[7.66 µM] | -35%[9.22 µM] | . | . | . | .
O=C(/C=C/c1ccccc1)Nc1cc(-c2nc3ccccc3o2)ccc1Cl | . | 3% | . | . | . | -18%
COc1ccc(OCC(=O)Nc2nccs2)cc1 | 10µM* | . | 0.56µM* | ? | 0.45µM* | 3µM*
C/C(=N\N=C(N)N)c1cccc([N+](=O)[O-])c1 | -3% | 3% | 5% | 2% | -4% | 4%
CC(=O)c1cccc(OCC(=O)c2cc(C)n(-c3cc(C)on3)c2C)c1 | 8% | -47% | -2% | -7% | -7% | ?
O=C/C(=C\Nc1ccccn1)c1nc2cc(Cl)ccc2o1 | 4% | ? | 10% | -2% | 26% | ?
COc1ccccc1-c1c(C)nn2c(-c3ccccc3)cc(C)nc12 | . | . | -3% | -7% | -3% | ?
O=C(Cn1c(=O)n(Cc2ccc3c(c2)OCO3)c(=O)c2ccccc21)Nc1cccc(Cl)c1 | . | 7% | . | . | . | 5%
O=C(Cn1c(SCCOc2ccccc2Cl)nc2ccccc21)N1CCOCC1 | . | . | . | . | . | -1%
Cc1cc(C)c2nc3c(c([C@H](O)C4CCCCN4)c2c1)CC/C3=C/c1ccc(Cl)cc1 (some centres not stated) | -5%[7.66 µM] | 10%[9.22 µM] | . | . | . | .
CCOc1ccccc1Nc1nc(N)nc(CSc2nncn2C)n1 | 0% | 0% | -2% | -1% | -5% | 4%
O=C(CSc1ncccn1)Nc1ccc2c(c1)OCO2 | . | . | . | 8% | . | .
COC(=O)[C@H]1C[C@@H]2CC[C@@H](O)C[C@@H]2N1Cc1c(F)cccc1Cl | -2% | 4% | . | . | . | .
Cc1nc2c(-c3ccccc3)cnn2c(N)c1-c1ccccc1 | . | . | ? | ? | 16% | 0.21µM*
Cc1cc(C(=O)OCc2nc3ccccc3s2)c(C)o1 | -4% | -2% | . | . | . | 19µM*
CCOC(=O)c1c(-c2cccs2)csc1NC(=O)CC(C)C | -4% | 3% | 3% | 3% | -2% | -1%
SMILES | Luc counter | SMN2 splice enh | NPC1 prom act | ELG1 genotoxic | Rab9 prom act | FLuc counter
CCOc1ccc2nc(NC(=O)C3CCN(C(=O)c4ccco4)CC3)sc2c1 | . | . | ? | ? | ? | 15µM*
O=C(N/N=C/c1c[nH]c2ccccc12)c1cc(-c2cccc3ccccc23)n[nH]1 | 2% | 18% | -12% | -2% | -1% | 15µM*
Cc1nc(NCc2ccccc2)c2nc(-c3ccccc3)n(CCCN3CCCCC3C)c2n1 (configuration not stated) | -4% | -12% | . | . | . | .
Cc1nc(CSc2ccc(Br)cc2)cs1 | . | . | -1% | 12% | 4% | 17µM*
O=C(COc1ccc(Cl)cc1Br)NC(=O)NC1CCCC1 | . | . | 3.5µM* | ? | 3.2µM* | 6µM*
Cc1ccc2nc(NC(=O)[C@H](C)N3C(=O)C4CC=CCC4C3=O)sc2c1 (some centres not stated) | 1% | 21% | -14% | 5% | -21% | 17µM*
COc1cc(-c2ccccc2)nc2ccccc12 | 6% | -43% | -2% | -3% | 7% | -13%
CC(/C=N/NC(=O)c1ccccn1)=C\c1ccco1 | . | . | 1.4µM* | ? | 1.4µM* | 3.8µM*
CCn1c(C(=O)NCc2ccc(F)cc2)cc2oc3ccccc3c21 | . | ? | . | . | . | 1%
Cc1cccc(C)c1NC(=O)N1CC=CCC1 | . | . | 0% | 0% | -6% | -2%
c1ccc(C2Nc3ccccc3-c3nc4ccccc4n32)cc1 (configuration not stated) | -3% | 26% | 3% | ? | 6% | 21µM*
Cc1ccnc(NC(=O)c2cccc(NC(=O)CC3SC(N4CCCCC4)=NC3=O)c2)c1 (configuration not stated) | . | . | 4% | 3% | 17% | 12µM*
Cc1ccc(CNC(=O)c2ccc(NC(=O)c3nsc4ccccc34)cc2)cc1 | . | . | . | . | . | 6.7µM*
O=c1c2sc(-c3ccccc3)cc2nc2n1CCC2 | ? | 2.2µM* | 0.56µM* | ? | 0.45µM* | 1.3µM*
CC(C)Oc1cccc(C2NC(=O)c3ccccc3O2)c1 (configuration not stated) | . | . | 5% | 4% | 3% | 17µM*
Cc1ccccc1N1CCN(S(=O)(=O)c2nnc(NC(=O)c3ccccc3)s2)CC1 | . | . | . | . | . | -8%
CCc1cccc(-n2nnc(S(=O)(=O)c3ccc(OC)cc3)c2C)c1 | . | -62% | . | . | . | 5%
CN(C(=O)c1ccncc1)c1nnc(-c2cccnc2)s1 | 1% | . | 2% | ? | 2% | 3%
O=C(COC(=O)c1ccccc1F)c1ccc(-n2nncc2-c2ccco2)cc1 | -2% | 0% | 7% | 2% | -4% | 12µM*
Cc1ccc(NC(=O)c2ncc(Cl)c(Cl)c2Cl)cc1C | -5% | ? | -3% | ? | 2.8µM* | -15%
O=C(N/N=C/c1c[nH]c2ccccc12)c1ccn[nH]1 | -6% | 27% | 7% | 10% | ? | 21µM*
